From the supplement of paper PMC11732987, “Enantioselective OTUD7B fragment discovery through chemoproteomics screening and high-throughput optimisation” (Communications Chemistry, 2025)

Columns and labels:
Test in all cases: log2 ratio of Biotin-Ahx-Ub-VS probe labelling (fragment/DMSO); higher = less target engagement (more negative = stronger competition), active = hit call of the paper (q ≤ 0.05, log2 ratio ≤ -1)
Details in all cases: compound concentration: 200 uM; treatment time: 3 h
USP34 = USP34 (UniProt Q70CQ2)
Sequence of USP34 (Q70CQ2 whole entry, the tested form may be a part): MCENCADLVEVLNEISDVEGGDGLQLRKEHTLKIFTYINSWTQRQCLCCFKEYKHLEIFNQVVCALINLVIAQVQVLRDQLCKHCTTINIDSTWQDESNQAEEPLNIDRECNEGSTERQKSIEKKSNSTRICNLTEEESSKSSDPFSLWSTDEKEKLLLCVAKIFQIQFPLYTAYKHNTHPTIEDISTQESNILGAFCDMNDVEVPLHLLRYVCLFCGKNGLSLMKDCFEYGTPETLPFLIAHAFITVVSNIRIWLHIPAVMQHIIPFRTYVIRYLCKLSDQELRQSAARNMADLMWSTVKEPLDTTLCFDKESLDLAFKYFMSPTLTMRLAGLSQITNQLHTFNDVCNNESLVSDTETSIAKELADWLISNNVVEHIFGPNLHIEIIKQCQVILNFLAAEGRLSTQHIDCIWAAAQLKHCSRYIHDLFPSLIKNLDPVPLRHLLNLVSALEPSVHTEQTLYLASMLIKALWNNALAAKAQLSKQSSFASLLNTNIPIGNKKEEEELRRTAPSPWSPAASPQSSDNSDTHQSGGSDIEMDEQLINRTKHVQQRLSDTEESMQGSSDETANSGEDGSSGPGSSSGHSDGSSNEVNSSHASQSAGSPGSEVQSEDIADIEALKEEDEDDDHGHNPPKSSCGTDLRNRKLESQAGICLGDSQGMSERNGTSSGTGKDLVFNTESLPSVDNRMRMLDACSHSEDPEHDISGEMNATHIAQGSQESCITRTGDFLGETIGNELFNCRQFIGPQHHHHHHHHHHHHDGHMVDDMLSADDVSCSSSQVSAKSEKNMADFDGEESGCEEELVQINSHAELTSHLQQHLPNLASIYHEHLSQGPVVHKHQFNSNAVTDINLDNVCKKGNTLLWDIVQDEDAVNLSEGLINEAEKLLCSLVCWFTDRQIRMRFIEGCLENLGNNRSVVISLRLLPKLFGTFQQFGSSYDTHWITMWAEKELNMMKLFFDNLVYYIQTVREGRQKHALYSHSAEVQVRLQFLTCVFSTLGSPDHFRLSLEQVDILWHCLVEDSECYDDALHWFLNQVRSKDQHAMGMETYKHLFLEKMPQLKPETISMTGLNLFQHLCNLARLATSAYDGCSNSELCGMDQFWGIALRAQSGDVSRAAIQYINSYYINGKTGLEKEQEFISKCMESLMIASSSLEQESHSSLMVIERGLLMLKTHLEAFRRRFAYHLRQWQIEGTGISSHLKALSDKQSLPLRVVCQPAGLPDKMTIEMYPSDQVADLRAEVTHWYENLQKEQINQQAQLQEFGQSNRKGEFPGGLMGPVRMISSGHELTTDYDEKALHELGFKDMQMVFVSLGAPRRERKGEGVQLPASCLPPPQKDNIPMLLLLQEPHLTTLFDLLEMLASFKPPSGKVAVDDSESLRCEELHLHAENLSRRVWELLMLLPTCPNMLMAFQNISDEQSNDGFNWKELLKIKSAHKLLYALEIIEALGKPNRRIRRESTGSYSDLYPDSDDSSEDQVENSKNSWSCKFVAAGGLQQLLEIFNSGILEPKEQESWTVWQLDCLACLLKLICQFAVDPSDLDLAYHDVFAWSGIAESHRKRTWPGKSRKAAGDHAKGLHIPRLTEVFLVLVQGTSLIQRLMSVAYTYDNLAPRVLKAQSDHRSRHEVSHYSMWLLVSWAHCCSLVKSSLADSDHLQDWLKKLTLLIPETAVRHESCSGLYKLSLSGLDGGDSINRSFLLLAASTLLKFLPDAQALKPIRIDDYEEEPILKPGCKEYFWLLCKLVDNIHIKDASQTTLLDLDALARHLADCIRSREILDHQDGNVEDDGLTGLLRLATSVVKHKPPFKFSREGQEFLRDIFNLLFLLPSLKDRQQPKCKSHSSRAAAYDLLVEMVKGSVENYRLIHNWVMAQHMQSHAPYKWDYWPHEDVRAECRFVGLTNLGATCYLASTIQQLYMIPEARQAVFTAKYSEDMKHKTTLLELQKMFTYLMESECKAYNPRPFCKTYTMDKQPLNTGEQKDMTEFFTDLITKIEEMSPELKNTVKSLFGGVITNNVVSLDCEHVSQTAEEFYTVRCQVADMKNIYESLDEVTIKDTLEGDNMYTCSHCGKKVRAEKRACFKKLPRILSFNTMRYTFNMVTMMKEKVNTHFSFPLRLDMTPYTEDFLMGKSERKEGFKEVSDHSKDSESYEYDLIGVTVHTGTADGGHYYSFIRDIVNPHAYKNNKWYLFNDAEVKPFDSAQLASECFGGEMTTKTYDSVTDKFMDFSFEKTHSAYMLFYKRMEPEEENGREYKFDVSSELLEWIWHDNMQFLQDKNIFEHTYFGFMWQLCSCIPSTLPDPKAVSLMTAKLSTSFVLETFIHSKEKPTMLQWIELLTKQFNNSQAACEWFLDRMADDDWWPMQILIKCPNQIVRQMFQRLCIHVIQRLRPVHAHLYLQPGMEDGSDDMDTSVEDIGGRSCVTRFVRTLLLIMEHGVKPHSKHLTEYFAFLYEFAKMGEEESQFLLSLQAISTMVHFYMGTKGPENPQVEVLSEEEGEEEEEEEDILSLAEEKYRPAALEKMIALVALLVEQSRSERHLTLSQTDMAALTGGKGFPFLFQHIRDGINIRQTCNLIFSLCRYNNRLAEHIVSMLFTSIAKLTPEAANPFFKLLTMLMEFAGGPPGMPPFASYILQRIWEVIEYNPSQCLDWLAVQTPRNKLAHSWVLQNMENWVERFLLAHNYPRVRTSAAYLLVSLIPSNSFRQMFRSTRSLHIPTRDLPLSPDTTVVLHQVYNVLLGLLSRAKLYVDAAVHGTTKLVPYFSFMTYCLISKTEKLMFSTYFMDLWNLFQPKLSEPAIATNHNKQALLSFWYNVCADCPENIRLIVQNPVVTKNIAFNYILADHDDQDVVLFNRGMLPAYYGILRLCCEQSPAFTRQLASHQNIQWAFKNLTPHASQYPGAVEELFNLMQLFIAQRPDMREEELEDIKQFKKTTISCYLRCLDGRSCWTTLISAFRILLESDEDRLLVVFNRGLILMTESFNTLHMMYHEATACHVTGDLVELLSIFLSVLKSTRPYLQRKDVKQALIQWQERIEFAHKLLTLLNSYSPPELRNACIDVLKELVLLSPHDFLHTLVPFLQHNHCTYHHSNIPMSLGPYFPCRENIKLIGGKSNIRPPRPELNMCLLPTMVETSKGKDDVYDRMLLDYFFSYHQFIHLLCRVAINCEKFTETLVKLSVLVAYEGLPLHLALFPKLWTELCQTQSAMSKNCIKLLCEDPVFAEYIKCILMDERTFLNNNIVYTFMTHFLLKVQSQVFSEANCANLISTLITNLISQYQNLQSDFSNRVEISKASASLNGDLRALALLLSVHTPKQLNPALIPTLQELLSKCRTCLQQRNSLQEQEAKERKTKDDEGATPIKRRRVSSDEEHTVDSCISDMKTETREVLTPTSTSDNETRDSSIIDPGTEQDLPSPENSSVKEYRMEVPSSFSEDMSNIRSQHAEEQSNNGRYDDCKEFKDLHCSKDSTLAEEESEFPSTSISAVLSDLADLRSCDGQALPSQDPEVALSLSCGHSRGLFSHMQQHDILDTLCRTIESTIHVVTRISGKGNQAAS
How it was run: (§1)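 Each value is an average log2 ratio of fragment to vehicle, tested by unpaired t-test. The underlying Spectronaut label-free quantities were global-median-normalised, and only proteins with ≥2 unique peptides were included. Triplicate HEK293T lysate samples (495 µg) were exposed to fragment at 200 µM or vehicle for 3 h, then to Biotin-Ahx-Ub-VS at 0.5 µM final for 1 h, before NeutrAvidin enrichment of labelled DUBs, LysC and trypsin digestion, and diaPASEF LC-MS/MS.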

USP36 = target: T1, USP36 (UniProt Q9P275)
T1 sequence (whole entry): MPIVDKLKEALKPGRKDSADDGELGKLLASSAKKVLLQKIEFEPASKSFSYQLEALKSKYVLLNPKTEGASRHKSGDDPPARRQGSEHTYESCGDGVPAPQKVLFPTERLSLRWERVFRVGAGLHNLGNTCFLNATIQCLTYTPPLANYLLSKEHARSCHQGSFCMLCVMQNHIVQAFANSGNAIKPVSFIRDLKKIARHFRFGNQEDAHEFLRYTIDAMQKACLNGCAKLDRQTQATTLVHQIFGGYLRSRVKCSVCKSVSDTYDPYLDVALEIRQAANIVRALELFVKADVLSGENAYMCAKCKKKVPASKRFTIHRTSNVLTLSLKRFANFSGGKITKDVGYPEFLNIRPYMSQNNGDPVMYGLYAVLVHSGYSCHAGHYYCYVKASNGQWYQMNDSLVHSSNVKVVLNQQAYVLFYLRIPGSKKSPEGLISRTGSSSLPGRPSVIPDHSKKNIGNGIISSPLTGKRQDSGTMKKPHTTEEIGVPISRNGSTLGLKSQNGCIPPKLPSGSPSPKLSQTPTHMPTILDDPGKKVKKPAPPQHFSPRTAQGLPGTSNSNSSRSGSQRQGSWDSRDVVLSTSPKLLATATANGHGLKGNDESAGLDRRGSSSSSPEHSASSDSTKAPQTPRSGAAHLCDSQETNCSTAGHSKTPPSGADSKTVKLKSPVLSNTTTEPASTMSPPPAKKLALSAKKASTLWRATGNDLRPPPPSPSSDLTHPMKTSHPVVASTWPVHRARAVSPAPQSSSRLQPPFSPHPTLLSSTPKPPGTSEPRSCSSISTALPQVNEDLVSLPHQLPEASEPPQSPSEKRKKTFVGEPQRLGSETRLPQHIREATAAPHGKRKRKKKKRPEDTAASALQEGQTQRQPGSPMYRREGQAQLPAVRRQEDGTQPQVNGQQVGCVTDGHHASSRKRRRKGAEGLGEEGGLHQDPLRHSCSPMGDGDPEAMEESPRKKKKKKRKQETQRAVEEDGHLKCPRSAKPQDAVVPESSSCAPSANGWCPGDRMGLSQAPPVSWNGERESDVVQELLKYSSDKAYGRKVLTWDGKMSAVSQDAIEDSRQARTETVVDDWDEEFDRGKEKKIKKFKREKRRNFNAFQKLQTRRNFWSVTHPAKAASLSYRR
How it was run: as §1

USP38 = target: T2, USP38 (UniProt Q8NB14)
T2 sequence (whole entry): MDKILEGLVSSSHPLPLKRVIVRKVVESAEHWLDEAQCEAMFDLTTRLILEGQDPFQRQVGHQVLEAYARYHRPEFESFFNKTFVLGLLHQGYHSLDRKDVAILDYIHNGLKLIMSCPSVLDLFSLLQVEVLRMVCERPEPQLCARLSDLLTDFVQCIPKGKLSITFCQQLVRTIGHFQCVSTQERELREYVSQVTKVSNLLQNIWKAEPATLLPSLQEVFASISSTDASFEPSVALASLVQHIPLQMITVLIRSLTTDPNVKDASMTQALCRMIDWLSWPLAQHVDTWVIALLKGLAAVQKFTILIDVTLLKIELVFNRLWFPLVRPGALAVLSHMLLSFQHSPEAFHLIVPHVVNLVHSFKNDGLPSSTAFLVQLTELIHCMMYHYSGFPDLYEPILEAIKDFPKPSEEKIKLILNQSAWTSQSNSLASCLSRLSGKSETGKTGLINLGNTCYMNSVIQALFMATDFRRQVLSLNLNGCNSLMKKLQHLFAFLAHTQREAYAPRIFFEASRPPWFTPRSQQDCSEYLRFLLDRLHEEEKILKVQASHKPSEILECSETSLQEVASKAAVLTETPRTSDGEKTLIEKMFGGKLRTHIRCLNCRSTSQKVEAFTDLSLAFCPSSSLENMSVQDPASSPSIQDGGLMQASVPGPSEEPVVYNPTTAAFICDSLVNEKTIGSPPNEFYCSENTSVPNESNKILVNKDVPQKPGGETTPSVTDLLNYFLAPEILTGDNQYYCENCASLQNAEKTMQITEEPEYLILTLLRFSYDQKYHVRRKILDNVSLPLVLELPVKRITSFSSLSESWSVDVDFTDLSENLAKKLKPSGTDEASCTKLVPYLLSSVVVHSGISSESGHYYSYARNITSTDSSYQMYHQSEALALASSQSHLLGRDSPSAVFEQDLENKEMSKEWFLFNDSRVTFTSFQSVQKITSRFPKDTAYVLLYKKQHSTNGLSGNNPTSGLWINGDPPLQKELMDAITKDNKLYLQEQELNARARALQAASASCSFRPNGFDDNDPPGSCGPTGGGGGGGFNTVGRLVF
How it was run: as §1

USP39 = target: T3, USP39 (UniProt Q53GS9)
T3 sequence (whole entry): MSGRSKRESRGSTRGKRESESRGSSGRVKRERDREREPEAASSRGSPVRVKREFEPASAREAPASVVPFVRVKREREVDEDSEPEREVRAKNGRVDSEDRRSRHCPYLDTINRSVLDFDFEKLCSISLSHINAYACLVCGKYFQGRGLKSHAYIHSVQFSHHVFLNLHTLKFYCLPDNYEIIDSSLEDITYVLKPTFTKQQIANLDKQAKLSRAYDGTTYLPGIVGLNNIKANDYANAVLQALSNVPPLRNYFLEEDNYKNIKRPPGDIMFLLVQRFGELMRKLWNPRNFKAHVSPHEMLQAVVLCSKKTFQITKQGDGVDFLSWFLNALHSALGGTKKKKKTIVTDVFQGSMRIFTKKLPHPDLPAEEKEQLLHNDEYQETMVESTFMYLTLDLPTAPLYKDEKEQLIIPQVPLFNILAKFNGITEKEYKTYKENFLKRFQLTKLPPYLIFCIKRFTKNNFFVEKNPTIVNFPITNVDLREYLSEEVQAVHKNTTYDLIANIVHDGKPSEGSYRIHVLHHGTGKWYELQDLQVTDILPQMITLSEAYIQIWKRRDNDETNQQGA
How it was run: as §1

USP4 = target: T4, USP4 (UniProt Q13107)
T4 sequence (whole entry): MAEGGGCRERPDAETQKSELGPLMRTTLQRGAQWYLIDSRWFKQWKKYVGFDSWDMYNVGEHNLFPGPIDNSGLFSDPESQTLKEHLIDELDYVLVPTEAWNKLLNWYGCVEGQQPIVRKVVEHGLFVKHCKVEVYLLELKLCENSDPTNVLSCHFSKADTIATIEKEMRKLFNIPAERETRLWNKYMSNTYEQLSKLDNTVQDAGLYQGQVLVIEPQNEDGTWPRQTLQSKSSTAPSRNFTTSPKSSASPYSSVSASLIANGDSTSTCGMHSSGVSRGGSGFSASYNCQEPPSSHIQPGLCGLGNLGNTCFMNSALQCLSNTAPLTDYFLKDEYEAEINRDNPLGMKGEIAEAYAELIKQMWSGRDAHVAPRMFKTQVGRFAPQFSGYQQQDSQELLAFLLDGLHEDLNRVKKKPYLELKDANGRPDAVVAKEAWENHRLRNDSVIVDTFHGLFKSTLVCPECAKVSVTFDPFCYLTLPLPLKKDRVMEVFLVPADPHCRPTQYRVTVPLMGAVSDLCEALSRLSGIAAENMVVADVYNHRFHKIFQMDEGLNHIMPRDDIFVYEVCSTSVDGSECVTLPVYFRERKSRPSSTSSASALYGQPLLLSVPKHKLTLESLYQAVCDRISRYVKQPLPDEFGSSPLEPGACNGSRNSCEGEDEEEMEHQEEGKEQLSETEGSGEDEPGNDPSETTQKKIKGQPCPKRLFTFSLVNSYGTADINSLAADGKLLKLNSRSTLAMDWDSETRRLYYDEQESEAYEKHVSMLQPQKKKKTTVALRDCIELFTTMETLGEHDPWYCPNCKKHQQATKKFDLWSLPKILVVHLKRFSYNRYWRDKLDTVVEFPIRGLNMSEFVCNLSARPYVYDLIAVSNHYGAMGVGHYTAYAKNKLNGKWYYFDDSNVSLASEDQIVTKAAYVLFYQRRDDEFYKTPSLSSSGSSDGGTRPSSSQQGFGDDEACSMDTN
How it was run: as §1

Measured: log2 ratio of Biotin-Ahx-Ub-VS probe labelling

Cc1conc1C1CN(C(=O)CCl)C1
inactive: USP34 -0.684 | USP36 -0.258 | USP38 -0.799 | USP39 0.247 | USP4 -0.913
